Test results taken from PubChem BioAssay AID1159580 (chemical genetic matrix, 2015).
Several values for one entry are separate records, joined by “and”; a condition that tells them apart may be missing. Equal values may be shown once. Out of some 5,500 compounds screened, about 2,000 (36%) were called active. Inconclusive results (about 18%) are left out. No stated cut-off is given here; in the data, active means normalized growth mostly below about 0.91 (no sharp cut-off); inconclusive means no clear call, values can overlap the other calls; inactive means mostly above about 0.92. This is one part of the list.

Assay: chemical genetic growth profiling, strain panel (AID 1159580);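 further: tested at 20 µM; growth read once vehicle control cultures reached saturation at 30 °C; 1 = growth at the plate median or of vehicle wells; lower values mean less growth of the strain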
Conditions: S. cerevisiae deletion strains, growth OD

Measured: normalized growth

CCN(CC)CCNc1ccc(CO)c2sc3ccccc3c(=O)c12
inactive: locus YAL013W, strain DEP1, hits give low values 1.01 | locus YAL021C, strain ccr4, hits give low values 0.994 | locus YAL026C, strain drs2, hits give low values 0.999 | locus YAL030W, strain snc1, hits give low values 1.01 | locus YBL061C, strain skt5, hits give low values 1 | locus YBR009C, strain hhf1, hits give low values 1.01 | locus YBR021W, strain FUR4, hits give low values 0.955 | locus YBR023C, strain chs3, hits give low values 1 | locus YBR171W, strain sec66, hits give low values 1.02 | locus YBR229C, strain ROT2, hits give low values 1 | locus YBR231C, strain swc5, hits give low values 1 | locus YBR279W, strain paf1, hits give low values 1 | locus YCL011C, strain gbp2, hits give low values 1 | locus YCL016C, strain dcc1, hits give low values 1 | locus YCL029C, strain bik1, hits give low values 1.01 | locus YCL069W, strain vba3, hits give low values 1.01 | locus YCR088W, strain abp1, hits give low values 1.01 | locus YDL005C, strain med2, hits give low values 1.01 | locus YDL035C, strain GPR1, hits give low values 0.992 | locus YDL040C, strain nat1, hits give low values 0.993 | locus YDL074C, strain BRE1, hits give low values 0.948 | locus YDL101C, strain DUN1, hits give low values 0.979 | locus YDL134C, strain PPH21, hits give low values 0.996 | locus YDL185W, strain tfp1, hits give low values 1 | locus YDL192W, strain arf1, hits give low values 1.01 | locus YDR001C, strain nth1, hits give low values 1.01 | locus YDR069C, strain doa4, hits give low values 1.01 | locus YDR101C, strain arx1, hits give low values 1 | locus YDR137W, strain rgp1, hits give low values 0.894 | locus YDR150W, strain NUM1, hits give low values 1 | locus YDR159W, strain sac3, hits give low values 1 | locus YDR162C, strain NBP2, hits give low values 0.969 | locus YDR195W, strain ref2 1.07 | locus YDR297W, strain sur2, hits give low values 1.01 | locus YDR318W, strain mcm21, hits give low values 1 | locus YDR334W, strain swr1, hits give low values 1 | locus YDR335W, strain msn5, hits give low values 1.02 | locus YDR388W, hits give low values 1.01 | locus YDR392W, strain spt3, hits give low values 0.999 | locus YDR502C, strain sam2, hits give low values 0.961 | locus YEL003W, strain gim4, hits give low values 1.01 | locus YEL037C, strain rad23, hits give low values 1.01 | locus YEL061C, strain CIN8 (second series), hits give low values 0.999 | locus YEL061C, strain CIN8, hits give low values 0.999 | locus YER015W, strain faa2, hits give low values 1 | locus YER016W, strain bim1, hits give low values 0.99 | locus YER110C, hits give low values 1.02 | locus YER111C, strain swi4, hits give low values 1 | locus YER155C, strain BEM2 (second series), hits give low values 0.972 | locus YER155C, strain BEM2, hits give low values 1.03 | locus YER167W, strain BCK2, hits give low values 1 | locus YFR010W, strain ubp6, hits give low values 0.999 | locus YGL078C, strain dbp3, hits give low values 1.01 | locus YGL086W, strain mad1, hits give low values 1 | locus YGL167C, strain pmr1, hits give low values 1.01 | locus YGL173C, strain kem1, hits give low values 1.01 | locus YGL227W, strain vid30, hits give low values 0.989 | locus YGL240W, strain doc1, hits give low values 1.01 | locus YGL248W, strain PDE1, hits give low values 1 | locus YGL253W, strain hxk2, hits give low values 1.01 | locus YGR078C, strain PAC10, hits give low values 0.975 | locus YGR135W, strain pre9, hits give low values 0.971 | locus YGR229C, strain SMI1, hits give low values 0.998 | locus YGR252W, strain gcn5, hits give low values 0.918 | locus YHR013C, strain ard1, hits give low values 1.01 | locus YHR027C, strain rpn1, hits give low values 1.01 | locus YHR030C, strain SLT2, hits give low values 1.01 | locus YHR079C, strain IRE1 (second series), hits give low values 1.01 | locus YHR079C, strain IRE1, hits give low values 1.01 | locus YHR094C, strain hxt1, hits give low values 1.02 | locus YHR129C, strain ARP1, hits give low values 0.995 | locus YHR142W, strain chs7, hits give low values 1.01 | locus YHR200W, strain rpn10, hits give low values 1.02 | locus YIL066C, strain RNR3, hits give low values 0.968 | locus YIL073C, strain SPO22, hits give low values 1.18 | locus YIL125W, strain kgd1, hits give low values 1.01 | locus YIR030C, strain dcg1, hits give low values 1.02 | locus YJL092W, strain hpr5, hits give low values 1 | locus YJL095W, strain BCK1 (second series), hits give low values 1.01 | locus YJL095W, strain BCK1, hits give low values 0.952 and 1.02 | locus YJL115W, strain asf1, hits give low values 1.03 | locus YJL129C, strain trk1, hits give low values 1 | locus YJL134W, strain LCB3, hits give low values 1 | locus YJL154C, strain vps35, hits give low values 1.01 | locus YJL164C, strain tpk1, hits give low values 1.01 | locus YJL166W, strain qcr8, hits give low values 1.02 | locus YJL168C, strain set2, hits give low values 1.02 | locus YJL187C, strain SWE1 (second series), hits give low values 0.986 | locus YJL187C, strain SWE1, hits give low values 1 | locus YJR043C, strain POL32, hits give low values 1 | locus YJR066W, strain TOR1, hits give low values 0.949
